The structures appear in SMILES notation. About 8,600 (12%) of roughly 69,000 compounds showed an effect of 50% or more. This excerpt belongs to a sample that is enriched for strong results.

We go through 51 molecules from ChEMBL document CHEMBL4513216, “Probing the Open Global Health Chemical Diversity Library for Multistage-Active Starting Points for Next-Generation Antimalarials” (ACS Infect Dis, 2020).

This test deals with Plasmodium berghei. Put plainly: Screen against P. berghei liver stage (PbLuc), transformed with Luciferase, at 10uM. As to conditions: tested at 10 uM. Type of test: functional, HepG2.
Regarding `CC(NC(=O)NCCCN(C)S(C)(=O)=O)c1ccncc1` (stereo unspecified), the INHIBITION is given as 1.77%.
In the case of `Cc1ncc2c(n1)CN(CC(O)COc1ccc(C#N)cc1)CC2` (stereo unspecified), the INHIBITION turned out to be -78%.
With `NCC(CO)Cc1cccc(OC(F)(F)F)c1` (stereo unspecified), the INHIBITION was -14.5%.
`CCNC(=O)[C@@H]1C[C@@H](NC(=O)c2ccsc2)CN1CCCSC`: the INHIBITION turned out to be -16.9%.
As to `Cc1ncccc1C(=O)NCc1ccccc1CN(C)Cc1ccco1`, the INHIBITION was found to be 67.3%.
With `Cc1ccc2nc(C)cc(C(=O)N[C@H]3COC[C@@H]3N3CCOCC3)c2c1`, the INHIBITION is 66.5%.
The result for `CCN1CCOCC12CCN(C(=O)C1CCC1)CC2` reads -22.1%; that for `CN(C)C(=O)NC1COC2(CCN(C(=O)Nc3ccccc3)CC2)C1` (stereo unspecified), 42.1%; that for `Cc1cnn(CC2CCCN2CC(=O)Nc2cc(C)nn2C)c1` (stereo unspecified), 38.6%.
Regarding `COc1ccccc1C1SCC(=O)Nc2c1c(=O)[nH]n2C1CCCCC1` (stereo unspecified), the INHIBITION is listed as -2.39%.
As to `O=S(=O)(NC1CCC12CCN(CC1CCOCC1)CC2)c1ccccc1` (stereo unspecified), the INHIBITION amounted to 36.4%.
The same measure for `Cn1ccnc1CN1CC[C@@H](NS(C)(=O)=O)[C@@H]1Cc1ccccc1`: 45.1%.
Turning to `Cc1cnn(CCNCc2nc(-c3ccccn3)no2)c1`, the INHIBITION stood at -50.5%.
In the case of `Cc1nc(C(C)NC(=O)c2cn(CCC3CCCCC3)nn2)n[nH]1` (stereo unspecified), the INHIBITION is 5.75%.
As to `CNC(=O)C1CCN(CC(=O)Nc2cc(C(C)C)no2)CC1`, the INHIBITION was determined as 53%.
`CNC(=O)[C@@H]1CC[C@@H]2[C@@H](CCN2C(=O)N(C)C)O1`: the INHIBITION turned out to be 58.5%.
The result for `CCC1=N[C@@]2(CC[C@@H]3CN(CC4CC4)C[C@@H]32)C(=O)N1CC1CC1` reads 30.3%.
For `O=C(NCCc1ccc(F)cc1)NCC(O)c1cccc(F)c1` (stereo unspecified), the INHIBITION is reported as 18.2%.
Turning to `CO[C@@H]1CO[C@@]2(CCCN(C(=O)N3CCCC3)C2)C1`, the INHIBITION is on record as 33.1%.
On to `CC(Cn1ccnc1)NC(=O)NCCc1ccccn1` (stereo unspecified), for which the INHIBITION is given as 46.5%.
Regarding `COCCNC(=O)Nc1cccc(COCCOC(C)C)c1`, the INHIBITION turned out to be 18.6%.
`CC(C)n1c2ccccc2c2c1cc(C(=O)NCCO)n2C(=O)N(C)C`: the INHIBITION came to 55.7%.
Consider `Cc1nccc(N[C@H]2CN(CCC(=O)NC3CCCC3)C[C@@H]2C2CC2)n1`, for which the INHIBITION turned out to be 26.5%.
For `O=C(O)c1cc2c(nc1N1CCCC1)CCN(C1CCOCC1)CC2`, the INHIBITION came to -15.3%.
For the molecule `CN(CC(=O)NCC(F)(F)F)C(=O)c1ccc(=O)[nH]c1`, the INHIBITION was -10.8%.
The result for `c1ccc2c(c1)CN(c1ncnc3c1CCNC3)CCO2` reads 25.9%; that for `CN1CCCC2(CCN(C(=O)Cn3ncc4ccccc4c3=O)C2)C1=O` (stereo unspecified), 21.2%.
The same measure for `CC(C)n1ccnc1C1CCCN(c2ccncc2F)C1` (stereo unspecified): 32.1%.
For the molecule `CC(C)CS(=O)(=O)N1C[C@@H]2C[C@H](C(=O)N3CCOCC3)[C@H](C1)O2`, the INHIBITION was 83.2%.
As for `Cc1nc(N(C)C)ncc1C(=O)NCCCn1nccc1C1CC1`, the INHIBITION is given as 27.5%.
For `CN1C[C@@H]2CN(C(=O)C3CCOC3)C[C@@H]2C1=O` (stereo partly specified), the INHIBITION is 33%.
As for `CC(C)NC(=O)N1CCC2(CC1)CN(C(=O)NC(C)C)CCO2`, the INHIBITION came to 11.8%.
As for `CCCOCC(=O)NS(=O)(=O)c1ccc2c(c1)OCCO2`, the INHIBITION is given as 18.2%.
The same measure for `O=C(Nc1cccc(C(=O)OCC2CCCN2)c1)c1ccoc1` (stereo unspecified): -97.2%.
With `CC(C)CC(=O)NC1CC2(CCN(CCF)CC2)Oc2ccccc21` (stereo unspecified), the INHIBITION was 34.6%.
With `COCCOc1cccc(C(=O)N2CCCCC2c2nccs2)c1` (stereo unspecified), the INHIBITION came to -31.5%.
The result for `CN1CCc2ncc(CNc3cc(N(C)C)ncn3)n2CC1` reads 21.6%; that for `CCN1CCC(CNCc2cc(OC)ccc2OC)C1` (stereo unspecified), 10.1%; that for `CCNC(=O)N(C)Cc1ccc(SC)c(OC)c1`, 55.1%.
`Cc1ccccc1C(NC(=O)NCC1(O)CCC1)C1CC1` (stereo unspecified): the INHIBITION amounted to -15.9%.
The same measure for `O=C(NCC1CCCCC1)N1C[C@@H]2C[C@@H]1CN2`: 9.97%; for `COc1ccc(NC(C)C(=O)N2CCN(c3ncccn3)CC2)cn1` (stereo unspecified): 29.2%.
Consider `O=C1N(CC2CC2)CCC12CCN(c1ncccn1)CC2`, for which the INHIBITION is reported as -2.6%.
`CCS(=O)(=O)N(C)c1ccc(C(=O)N2CCCC(C)C2)cc1` (stereo unspecified): the INHIBITION came out at 60.1%.
In the case of `CC(c1ccco1)N(C(=O)Cn1nc2n(c1=O)CCCCC2)C1CC1` (stereo unspecified), the INHIBITION came to 5.94%.
`Cn1cc(C2COC3(CCN(C(=O)c4cccc(O)c4)CC3)C2)cn1` (stereo unspecified): the INHIBITION was 32.2%.
Take `CC(C)c1nnc(NC(=O)CCC(=O)NCC2CCCO2)s1` (stereo unspecified): the INHIBITION is 52.5%.
Take `CC(=O)N1CCN(C(=O)c2csc(-c3ccc(C)cc3C)n2)CC1`: the INHIBITION is 17%.
The result for `CCOc1ccc2[nH]c(=O)c(CN(C)CCc3cn[nH]c3)cc2c1` reads 54.4%; that for `CC(=O)N1CCN(C(=O)c2cccc(OCc3cscn3)c2)CC1`, 1.82%.
On to `NC1(C(=O)NCC2CCCN(Cc3ccccc3F)C2)CCCC1` (stereo unspecified), for which the INHIBITION was 42.4%.
